# According to publication PMC8769072, “Proteome‐scale mapping of binding sites in the unstructured regions of the human proteome” (Molecular Systems Biology, 2022):
# Chain of YAP1 169-207, P46937 (P46937 169-207): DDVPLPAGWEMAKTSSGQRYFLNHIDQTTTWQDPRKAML
# Chain of TSG101 1-145, Q99816 (Q99816 1-145): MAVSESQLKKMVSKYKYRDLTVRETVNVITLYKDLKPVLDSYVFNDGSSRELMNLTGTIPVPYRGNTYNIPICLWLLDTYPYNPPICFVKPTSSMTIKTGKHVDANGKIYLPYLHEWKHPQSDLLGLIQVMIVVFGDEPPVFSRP
# Chain of TLN1 309-401, Q9Y490 (Q9Y490 309-401): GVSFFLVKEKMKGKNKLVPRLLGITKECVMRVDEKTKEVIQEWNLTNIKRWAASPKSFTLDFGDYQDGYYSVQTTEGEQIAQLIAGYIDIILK
binder,measurement,setting,value
"LNPTAPPSRQGSELHE [ERVK-9, P63128]",selected by phage display,"TSG101 1-145, Q99816",confidence 2 (active)
"LPQYNNAPPPQAAVQQ [ERVK-6, Q7LDI9]",selected by phage display,"YAP1 169-207, P46937",confidence 2 (active)
"GDTEAWQFPVMLEPMP [ERVK-21, P62683]",selected by phage display,"TLN1 309-401, Q9Y490",confidence 2 (active)
